# Compounds with a hit are over-represented: about 3% of the library has one in this group of screens.
# PLK1 PBD inh = inhibitors of human PLK1 polo-box domain binding; Plk1 PBD binding of FITC phosphopeptide, fluorescence polarization; Potency, µM, actives largely listed as inhibitors; actives 2.8% (n = 360,000); AID 720504; also: series mostly up to about 57 µM; nearly all actives have a fitted effect of over 65% in size
# PTAP TSG101 blk = blocks PTAP/TSG101 interaction to inhibit HIV-1 budding. Potency, µM (top dose mostly 115 µM), actives largely listed as inhibitors. 340,000 tested, under 10 active. Fluorescence polarization, FITC-PTAP peptide / Tsg101 binding; active = well fitted inhibition curve with a large enough effect in the main read-out, with a control signal flat, not every such curve was filed as active; inconclusive = small, poorly fitted or top-dose-only effect, or effect the other way, or a change in a side signal; inactive = no such curve, though single readings can be large or run the other way
#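 Compounds were pin-transferred onto Tsg101 binding domain (10 uM final) in HEPES pH 7.5 buffer, then FITC-PTAP peptide was added at 50 nM final. After 20 min at RT, polarization reported peptide displacement across a qHTS concentration series.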
# KAT2A inh = inhibitors of human GCN5L2 histone acetyltransferase; Q92830; GCN5L2 HAT assay, ThioGlo1 CoA-SH fluorescence; Potency, µM (series often up to 58.9 µM), hits mostly inhibitors; actives 0.21% (n = 390,000); AID 504327
#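 GCN5L2 (20 nM) in 50mM HEPES pH 7.5, 0.1mM EDTA, 0.01% Tween-20 preincubated 15 min with compounds at room temperature. Reaction started with H3(1-25) 75uM, acetyl-CoA 70uM, ThioGlo1 50uM; CoA-thiol fluorescence (Ex340/Em540) read at 0 and 20 min.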
# VDR inhibitor = blocks the human vitamin D receptor. AID 504847. Potency, µM, actives largely listed as inhibitors. P11473. VDR-SRC2-3 peptide fluorescence polarization, 2 h. actives 0.93% (n = 400,000)
#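 Measured by FP: displacement of SRC2-3 coactivator peptide from VDR by library compounds, following a two-hour ambient incubation.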
# USP1-UAF1 inh = blocks the human USP1/UAF1 deubiquitinase complex; O94782; recombinant USP1/UAF1, Ub-Rhodamine cleavage fluorescence; Potency, µM (highest dose often 57.1 µM), most hits filed as inhibitors; actives 0.23% (n = 390,000); also: nearly all actives have a fitted effect of over 60% in size
# Target sequence (O94782 whole entry, looked up): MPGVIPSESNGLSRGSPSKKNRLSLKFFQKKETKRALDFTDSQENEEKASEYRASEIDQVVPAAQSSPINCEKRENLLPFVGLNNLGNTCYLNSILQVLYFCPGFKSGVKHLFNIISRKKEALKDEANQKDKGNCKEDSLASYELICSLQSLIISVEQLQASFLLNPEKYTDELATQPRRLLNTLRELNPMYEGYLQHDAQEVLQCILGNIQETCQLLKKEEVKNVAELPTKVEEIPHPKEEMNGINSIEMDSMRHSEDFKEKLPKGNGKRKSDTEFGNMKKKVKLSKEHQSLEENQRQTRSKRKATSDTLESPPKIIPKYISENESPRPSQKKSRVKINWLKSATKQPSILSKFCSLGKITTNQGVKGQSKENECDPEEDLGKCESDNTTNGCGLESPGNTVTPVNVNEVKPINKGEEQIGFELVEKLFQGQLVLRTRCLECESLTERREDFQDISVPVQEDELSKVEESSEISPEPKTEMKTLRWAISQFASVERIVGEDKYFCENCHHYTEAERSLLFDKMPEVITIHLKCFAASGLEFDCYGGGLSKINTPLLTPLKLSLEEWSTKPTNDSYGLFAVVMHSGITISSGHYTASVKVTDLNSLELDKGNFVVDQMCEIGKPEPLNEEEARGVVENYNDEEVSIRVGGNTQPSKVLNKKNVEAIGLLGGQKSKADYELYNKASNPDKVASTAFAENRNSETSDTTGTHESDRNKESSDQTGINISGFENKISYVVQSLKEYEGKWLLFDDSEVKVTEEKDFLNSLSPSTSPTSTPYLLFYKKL
#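 Step one: compound is pinned into 1nM USP1/UAF1 in HEPES pH 7.8 buffer with TCEP. Step two: 15 min room-temperature incubation. Step three: Ub-Rho (150nM final) starts cleavage, tracked by fluorescence over six one-minute reads.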
# Hits are given with their value; n = inactive; u = inconclusive; x = not tested or not shown; ! = not confirmed by another sample. Unless noted, calls follow the shape of the dose curve; as a rule, active = well fitted curve in the direction sought with a large enough effect; inconclusive = small, poorly fitted or top-dose-only effect, or another doubt; inactive = no such curve, though single readings can be large; an effect the other way counts as inactive or inconclusive.
SMILES,PLK1 PBD inh,PTAP TSG101 blk,KAT2A inh,VDR inhibitor,USP1-UAF1 inh
CCNC(=S)NCCC1=c2ccccc2=N/C1=C\c1c(O)n(C)c(=O)n(C)c1=O,1.06µM,n,n,31.6µM,n
CCNC(=O)O/N=C(\C)c1sc(-c2ccccc2)nc1C,24µM,n,n,n,n
CN(C)C(=S)SSC(=S)N(C)C,0.336µM,n,14.1µM,2.51µM!,u
CCCN1CCc2cc(O)cc3c2[C@H]1Cc1ccc(O)c(O)c1-3,n,n,n,5.01µM!,n
NS(=O)(=O)c1ccc(-c2ccc(C=C3C(=O)NC(=S)NC3=O)o2)cc1,x,x,n,x,x
O=[N+]([O-])c1ccc(NCc2ccccc2)c2nonc12,0.84µM,u,n,n,22µM
CCN1C(=O)C(=Cc2ccc(C)s2)C(=O)N(CC)C1=S,0.532µM,n,n,u,n
O=C1NC(=O)N(CC2CCCO2)C(=O)/C1=C/c1cccs1 (configuration not stated),u,n,n,n,n
O=C1NC(=O)N(CCC2=CCCCC2)C(=O)/C1=C/c1cccs1,0.752µM,n,n,u,n
COC(=O)C(O)C(O)(CCC(C)C)C(=O)OC1C(OC)=CC23CCCN2CCc2cc4c(cc2C13)OCO4 (configuration not stated),x,x,n,n,x
Cc1cccc(-n2c(O)c(/C=C3/C(c4ccccc4)=Nc4ccccc43)c(=O)[nH]c2=O)c1,13µM,n,n,89µM,u
COc1ccc(NC(=O)N2CC3(CCN(C(=O)Oc4ccccc4)CC3)C2)cc1,x,x,n,n,x
CC(C)C[C@H](NC(=O)[C@H](Cc1ccccc1)NC(=O)CNC(=O)[C@@H](COC(C)(C)C)NC(=O)[C@@H](N)Cc1ccc(O)cc1)C(=O)N[C@H](C(=O)O)[C@@H](C)OC(C)(C)C,x,x,n,n,x
COc1ccc(OC)c(-n2c(O)c(C=Nc3c(C)n(C)n(-c4ccccc4)c3=O)c(=O)[nH]c2=O)c1,n,n,n,n,n
O=C1NC(=S)NC(=O)C1=Cc1c(Cl)cccc1Cl,4.74µM,n,x,15.8µM,n
COc1cccc2c1C(=O)c1c(O)c3c(c(O)c1C2=O)CC(O)(C(C)=NO)CC3OC1CC(N)C(O)C(C)O1 (configuration not stated),u,u,x,n,25µM
CN1CCCC2(CCN(C(=O)c3ccco3)CC2)C1,x,x,n,n,x
CCNN,x,x,n,n,x
O=C(O)c1c(C(=O)O)c(-c2ccc(Br)cc2)n2c1CSC2,n,n,n,u,n
COc1cc(/C=N/NP(=S)(c2ccccc2)c2ccccc2)ccc1O,u,n,n,n,n
Oc1ccc(/C=N/NP(=S)(c2ccccc2)c2ccccc2)cc1,24µM,n,n,n,n
CC(=O)OC1C[C@@]2(C)C(c3ccoc3)C[C@H]3O[C@@]32[C@@]2(C)C(=O)C(O)=C3C(C)(C)C(=O)C=C[C@]3(C)C12 (some centres not stated),x,x,n,4µM,x
C[C@]12CCC3C(C=CC4=CC(=O)CC[C@]43C)C1CC[C@]2(O)CCC(=O)O (some centres not stated),x,x,n,n,x
CO/C1=C\C(C)=C\[C@@H](C)[C@@H](O)[C@@H](C)C/C(C)=C/C=C/[C@H](OC)[C@@H]([C@@H](C)[C@@H](O)[C@H](C)[C@@]2(O)C[C@@H](O)[C@H](C)C(C(C)C)O2)OC1=O (some centres not stated),x,x,n,u,x
COc1ccc(C(C)=O)cc1Cc1c(O)[nH]c(=S)[nH]c1=O,u,n,u,u,n
SMILES,PLK1 PBD inh,PTAP TSG101 blk,KAT2A inh,VDR inhibitor,USP1-UAF1 inh
CN(C)C(=S)SC(=S)N(C)C,x,x,u,28.2µM,x
Oc1cccc[c]1[Hg][Cl],x,x,0.089µM,5µM,x
CC[C@@]1(O)C(=O)OCc2c1cc1n(c2=O)-c2cc3ccccc3nc2C1,x,x,28µM,n,x
CCCN1CCc2cccc3c2C1Cc1ccc(O)c(O)c1-3 (configuration not stated),x,x,n,n,x
COc1ccc(/C=C2\C(=O)NC(=O)N(CCC3=CCCCC3)C2=O)c(OC)c1,1.68µM,n,u,u,n
CCOC(=O)c1sc(=NC(=O)c2ccc(C)c(C)c2)n(C)c1C,26.7µM,n,n,n,u
CCCOc1ccc(C(C)=O)cc1Cc1c(O)[nH]c(=S)[nH]c1=O,29.9µM,n,u,u,n
O=C1C2CC=CCC2C(=O)N1SC(Cl)(Cl)Cl (configuration not stated),x,x,u,4µM,x
O=[N+]([O-])c1ccc(N2CCCCC2)c2ncccc12,n,n,n,n,n
O=C(NCc1nnc(SCC(=O)N2CCN(c3ccccc3)CC2)o1)c1ccco1,27µM,n,n,n,n
Cc1ccc2c(c1Cl)NC(C(=O)O)C1CC(Sc3ccccc3[N+](=O)[O-])C(Cl)C21 (configuration not stated),26.7µM,n,n,n,n
Cc1ccc2nc3sc(=O)sc3nc2c1,x,x,u,8.9µM,x
CC(Cc1cccc(C(F)(F)F)c1)NCCCc1ccccc1 (configuration not stated),x,x,n,n,x
Cc1cccc(N2C(=O)NC(=O)/C(=C\c3ccc4c(c3)CCCN4Cc3ccccc3)C2=O)c1,u,u,n,u,n
CCN(CC)C(=O)c1ccc(NC(=O)c2cccc(S(=O)(=O)N3CCN(Cc4ccccc4)CC3)c2)cc1,n,n,n,n,n
O=C(c1ccncc1)N1CCC[C@@]2(CCN(Cc3nccs3)C2)C1,x,x,n,n,x
CCN(CC)c1ccc(/C=C2/C(=O)NC(=O)N(CC3CCCO3)C2=O)cc1 (configuration not stated),u,n,n,n,n
CCC(C)N1C(=O)/C(=C/c2ccc3c(c2)CCN3CCCCl)C(=O)NC1=S (configuration not stated),0.95µM,n,n,n,n
COc1cc(/C=C2\C(=O)NC(=O)N(CCc3ccc(F)cc3)C2=O)ccc1O,0.752µM,n,n,u,n
COc1cc(C=C2C(=O)NC(=O)NC2=O)ccc1O,21.2µM,n,n,n,n
CN1C(=O)CCS(=O)(=O)[C@@H]1c1ccc(Cl)cc1,x,x,n,n,x
N=C1/C(=C\c2ccc(OC(=O)c3ccccc3Cl)cc2)C(=O)N=C2SC(N3CCOCC3)=NN12,29.9µM,n,u,u,u
Cc1ccc(-n2c(O)c(/C=C3/C(c4ccccc4)=Nc4ccccc43)c(=O)[nH]c2=O)cc1,8.4µM,n,n,n,n
CC1=CC(=O)NP(=O)(Oc2ccc3ccccc3c2)N1 (configuration not stated),6.7µM,n,32µM,n,n
CCS(=O)(=O)C1=NN2C(=N)/C(=C\c3ccc(OC(=O)c4ccco4)cc3)C(=O)N=C2S1,u,n,n,n,n
